Drawing on PubChem BioAssay AID2685 (National Center for Advancing Translational Sciences (NCATS), 2010), this text covers Potency and cell number change for 46 compounds.

Among all 320,000 compounds or so, about 2,100 (0.66%) were called active. Not shown: some 53% with an inconclusive outcome. The call rests on the fitted dose curve; in most records, active means well fitted inhibition curve with a large enough effect in the signal ratio, with a control signal flat (not every such curve was filed as active); inconclusive means small, poorly fitted or top-dose-only effect, or effect the other way, or a change in a side signal; inactive means flat fitted curve, though single readings scatter; the % refers to the signal ratio. Many of the other results were omitted from the sample, so actives are more common in it than they were.
Potency means the concentration at half of the fitted maximal effect.

The test in a line: qHTS Assay for Lipid Storage Modulators in Drosophila S3 Cells.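 On cell number change: cells counted by Cell Tracker Red CMTPX staining in the red channel.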 Particulars: BODIPY lipid droplet fluorescence, 18-24 h, cells fed with added oleic acid; cell number change: measured here: cell count max response; series mostly up to 46.1 µM. A digest of the protocol: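 Drosophila S3 cells loaded with oleic acid (400 uM, as added) and compounds at several concentrations; lipid droplets imaged by 488-nm laser-scanning cytometry, 500–530 nm intensity and object ratio to cell channel. Percent activity normalized to 20 uM Triacsin C.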
On the technique in general: Quantitative high-throughput screening tests each substance at several concentrations.
With `Cc1ccc(NNC(N)=S)cc1Cl`, the Potency entry was “inactive” and the cell number change was determined as 18.1%.

Consider `Cc1nc(Cl)sc1C(=O)Nc1ccc(C(F)(F)F)cc1`, for which the Potency is 1.64 µM (active) and the cell number change is -0.73%.

Consider `CCn1c(SCC(=O)c2ccccc2)nc2c(c1=O)SC(C)C2` (stereo unspecified), for which the Potency result was “inactive”.

As for `CCOc1ccc(C(C)NC(=O)c2cc(=O)[nH]c3ccccc23)cc1OCC` (stereo unspecified), the Potency is 0.0021 µM (active) and the cell number change was 6.31%.

Consider `O=S(=O)(c1ccccc1)N1CCN(c2cccc(Cl)c2)CC1`, for which the Potency entry is “inactive” and the cell number change stood at -13.5%.

With `Cc1ccc2c(COC(=O)c3ccccc3OC(F)F)cc(=O)oc2c1`, the Potency result was “inactive” and the cell number change came to 26.6%.

As to `Cc1cc(C)cc(NC(=O)C(=S)NCc2ccccc2)c1`, the Potency result is “inactive” and the cell number change is 9.48%.

With `COc1ccc(C)cc1NC(=O)C1CCCN(S(=O)(=O)c2cccc3cccnc23)C1` (stereo unspecified), the Potency entry is “inactive” and the cell number change stood at 19.9%.

Consider `O=C(NCC1COc2ccccc2O1)c1cccc(S(=O)(=O)N2CCCCC2)c1` (stereo unspecified), for which the Potency is 2.06 µM (active) and the cell number change was found to be -15.1%.

For `CCOc1ccc(/C=C/c2nc(C#N)c(NCCCN(C)C)o2)cc1`, the Potency entry is “inactive” and the cell number change came out at -6.82%.

`C1CCCCCC(NCCN2CCNCC2)CCCCC1`: the Potency entry is “inactive” and the cell number change was 2.58%.

`N/C(=N\S(=O)(=O)c1cccs1)c1ccccc1`: the Potency entry was “inactive” and the cell number change is 3.91%.

Take `CCOCCCNC(=O)C1CCCN1C(=O)Nc1ccccc1[N+](=O)[O-]` (stereo unspecified): the Potency result is “inactive” and the cell number change was 3.63%.

For `Cc1ccc(S(=O)(=O)N2CCN(CC(=O)Nc3ccccc3C(=O)NC3CC3)CC2)cc1`, the Potency entry is “inactive” and the cell number change was -13.8%.

Consider `CC(C)NC(=O)c1[nH]nc2c1CCc1ccccc1-2`, for which the Potency result is “inactive” and the cell number change was determined as -0.945%.

For the compound `O=C1Nc2ccccc2C1(O)Cc1ccccn1` (stereo unspecified), the Potency entry was “inactive” and the cell number change was -9.38%.

In the case of `CCOc1ccc(S(=O)(=O)N2CCCC(C(=O)NCc3ccncc3)C2)cc1Cl` (stereo unspecified), the Potency is 1.03 µM (active) and the cell number change worked out at 25.2%.

For `CCCCn1c(=O)[nH]c(=O)c2c1nc(Cn1ncc(Cl)c(Cl)c1=O)n2CCC`, the Potency is 9.2 µM (active) and the cell number change was -17.5%.

As to `CCOC(=O)C1=C(C)NC2=C(C(=O)c3ccccc32)C1c1cccc2ccccc12` (stereo unspecified), the Potency was 16.4 µM (active) and the cell number change is -15.2%.

With `Cc1ccc(S(=O)(=O)N/N=c2\oc3ccccc3cc2C(=O)Nc2cccc(C)c2)cc1`, the Potency result was “inactive” and the cell number change was -24.3%.

With `Cc1[nH]c(C)c(S(=O)(=O)NCCc2ccccc2)c1C(=O)N1CCCC1`, the Potency entry is “inactive” and the cell number change is 13.4%.

Regarding `O=C(O)C(C(O)c1ccc([N+](=O)[O-])cc1)[n+]1ccccc1` (stereo unspecified), the Potency result is “inactive” and the cell number change is 27.3%.

With `Cc1ccccc1S(=O)(=O)Nc1cccnc1`, the Potency result is “inactive” and the cell number change is 1.91%.

On to `O=C(NCc1cccc(Cl)c1)C1CCC(=O)N(CCN2CCOCC2)C1` (stereo unspecified), for which the Potency entry was “inactive” and the cell number change is 19%.

Take `CN1C/C(=C/c2cccnc2)C(=O)/C(=C/c2cccnc2)C1`: the Potency was 1.84 µM (active) and the cell number change was found to be -16.3%.

As to `OCC(O)C(O)C(O)C(O)C1NCCS1` (stereo unspecified), the Potency result was “inactive” and the cell number change is 16.2%.

`COP(=O)(OC)C(Nc1cc(Cl)cc(Cl)c1)c1cccc(O)c1` (stereo unspecified): the Potency result was “inactive” and the cell number change was found to be -20.9%.

Turning to `COCCCNc1nnc(Cc2ccccc2)c2ccccc12`, the Potency entry was “inactive” and the cell number change was found to be -6.27%.

Turning to `O=C1CCCN1CCCNS(=O)(=O)c1ccc(Cl)c(C(=O)N2CCOCC2)c1`, the Potency is 23.1 µM (active) and the cell number change was -15.3%.

As to `COc1ccc(/C=C2\N=C3CCCCCN3C2=O)cc1OC`, the Potency result is “inactive” and the cell number change is -0.0934%.

Consider `COc1cccc(-c2ncc3ccccc3c2COC(=O)c2ccc(Br)cc2)c1`, for which the Potency result was “inactive” and the cell number change is 2.33%.

For `Cc1ccn2c(C(=O)NNC(=O)Nc3ccc(Cl)cc3)c(C)nc2c1`, the Potency entry is “inactive” and the cell number change stood at -7.08%.

As to `COc1ccc(NC(=O)C2CCCN2C(=O)NCc2ccccc2)c(OC)c1` (stereo unspecified), the Potency entry is “inactive” and the cell number change was -2.72%.

Regarding `C=CCNC(=S)N1CCN(CCN=CC2=C(O)CC(c3cccs3)CC2=O)CC1` (stereo unspecified), the Potency entry was “inactive” and the cell number change came to 17.2%.

With `Cc1c(OCC(=O)NCCCN2CCOCC2)ccc2c3c(c(=O)oc12)CCC3`, the Potency result was “inactive” and the cell number change is -21.2%.

Consider `CC(C)NC(=O)C(=O)Nc1cc2c3c(c1)CCC(=O)N3CCC2`, for which the Potency was 11.6 µM (active) and the cell number change was -25.7%.

With `COc1ccc(C2CC(c3cccs3)=NN2C(=O)CSc2nc3ccccc3o2)cc1` (stereo unspecified), the Potency is 9.2 µM (active) and the cell number change is -8.56%.

For the compound `COc1ccc(CNC(C)C23CC4CC(CC(C4)C2)C3)c(OC)c1OC` (stereo unspecified), the Potency result is “inactive” and the cell number change was 0.296%.

On to `CCOc1ccc2c(c1)C(C)=CC(C)(C)N2S(=O)(=O)c1ccc(NC(C)=O)cc1`, for which the Potency is 7.31 µM (active) and the cell number change is -18.1%.

Consider `CCCCSc1nnc([C@@H]2CCCN2C(=O)OC(C)(C)C)o1`, for which the Potency result is “inactive” and the cell number change is -21.2%.

As for `CC(C)(C)c1ccc(/C=C/C(=O)O)s1`, the Potency entry was “inactive” and the cell number change is 0.873%.

On to `O=C(NC12CC3CC(CC(C3)C1)C2)c1ccc(Br)o1`, for which the Potency result was “inactive” and the cell number change was determined as -22.8%.

For `Cn1c(=O)c(C(=O)NNC(=O)c2ccccc2F)c(O)c2ccccc21`, the Potency entry was “inactive” and the cell number change stood at 13%.

With `Cc1cc(OCCCC(=O)Nc2cccc(-n3cnnn3)c2)ccc1Cl`, the Potency was 3.26 µM (active) and the cell number change is 3.23%.

On to `COc1ccc(C(=O)CSc2ccc3nnc(-c4cccnc4)n3n2)cc1`, for which the Potency entry was “inactive” and the cell number change is -3.07%.

Consider `C=C(C)CSc1nnc([C@@H]2CCCN2)o1`, for which the Potency result is “inactive” and the cell number change is 9.92%.
